# Article PMC11006913
# Changes are numbered by the printed parent chain.
# Key:
# Assay in all cases: PBM; 200 nM protein, PBS
# Details in all cases: dsDNA, one strand shown
# [1] = molecular target: HOXC9 (Homo sapiens, UniProt P31274 178-260, K195R)
# [2] = molecular target: HOXA7 (Homo sapiens, UniProt P31268 116-202)
# [3] = molecular target: HOXC9 (Homo sapiens, UniProt P31274 178-260)
# [4] = molecular target: ALX3 (Homo sapiens, UniProt O95076 139-225, N203Q)
# [5] = molecular target: HOXC9 (Homo sapiens, UniProt P31274 178-260, R193K)
# HOXC9 (Homo sapiens, UniProt P31274 178-260, R193K), sequence (P31274 178-260 R193K): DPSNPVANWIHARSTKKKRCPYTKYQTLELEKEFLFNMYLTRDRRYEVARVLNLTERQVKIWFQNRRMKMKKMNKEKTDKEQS
# [6] = molecular target: ALX3 (Homo sapiens, UniProt O95076 139-225)
# ALX3 (Homo sapiens, UniProt O95076 139-225), sequence (O95076 139-225): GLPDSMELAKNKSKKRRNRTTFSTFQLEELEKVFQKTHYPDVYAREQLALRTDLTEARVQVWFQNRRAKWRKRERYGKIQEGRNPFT
# [7] = molecular target: ALX3 (Homo sapiens, UniProt O95076 139-225, L168Q)
# ALX3 (Homo sapiens, UniProt O95076 139-225, L168Q), sequence (O95076 139-225 L168Q): as the sequence (O95076 139-225) above, with L30Q counted along it
# [8] = molecular target: HOXC9 (Homo sapiens, UniProt P31274 178-260, R222W)
# HOXC9 (Homo sapiens, UniProt P31274 178-260, R222W), sequence (P31274 178-260 R222W): as the sequence (P31274 178-260 R193K) above, with K16R, R45W counted along it
# [9] = molecular target: ALX3 (Homo sapiens, UniProt O95076 139-225, L168V)
# ALX3 (Homo sapiens, UniProt O95076 139-225, L168V), sequence (O95076 139-225 L168V): as the sequence (O95076 139-225) above, with L30V counted along it
# [10] = molecular target: HOXA7 (Homo sapiens, UniProt P31268 116-202, W177C)
# HOXA7 (Homo sapiens, UniProt P31268 116-202, W177C), sequence (P31268 116-202 W177C): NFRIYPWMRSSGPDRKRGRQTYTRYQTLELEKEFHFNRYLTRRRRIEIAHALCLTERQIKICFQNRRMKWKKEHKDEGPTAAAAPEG
# [11] = molecular target: ALX3 (Homo sapiens, UniProt O95076 139-225, N203S)
# ALX3 (Homo sapiens, UniProt O95076 139-225, N203S), sequence (O95076 139-225 N203S): as the sequence (O95076 139-225) above, with N65S counted along it
# [12] = molecular target: HOXA4 (Homo sapiens, UniProt Q00056 201-287, W262R)
# HOXA4 (Homo sapiens, UniProt Q00056 201-287, W262R), sequence (Q00056 201-287 W262R): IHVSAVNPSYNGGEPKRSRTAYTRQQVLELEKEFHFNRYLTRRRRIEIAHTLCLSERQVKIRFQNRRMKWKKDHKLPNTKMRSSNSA
# [13] = molecular target: HOXA4 (Homo sapiens, UniProt Q00056 201-287)
# HOXA4 (Homo sapiens, UniProt Q00056 201-287), sequence (Q00056 201-287): as the sequence (Q00056 201-287 W262R) above, with R62W counted along it
# [14] = molecular target: HOXA4 (Homo sapiens, UniProt Q00056 201-287, W262F)
# HOXA4 (Homo sapiens, UniProt Q00056 201-287, W262F), sequence (Q00056 201-287 W262F): as the sequence (Q00056 201-287 W262R) above, with R62F counted along it
# [15] = molecular target: HOXC10 (Homo sapiens, UniProt Q9NYD6 254-340)
# HOXC10 (Homo sapiens, UniProt Q9NYD6 254-340), sequence (Q9NYD6 254-340): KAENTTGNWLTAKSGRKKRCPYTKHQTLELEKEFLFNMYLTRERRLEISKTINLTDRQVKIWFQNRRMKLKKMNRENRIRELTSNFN
# [16] = molecular target: HOXC10 (Homo sapiens, UniProt Q9NYD6 254-340, K271E)
# HOXC10 (Homo sapiens, UniProt Q9NYD6 254-340, K271E), sequence (Q9NYD6 254-340 K271E): as the sequence (Q9NYD6 254-340) above, with K18E counted along it
# [17] = molecular target: MSX2 (Homo sapiens, UniProt P35548 130-214, R199I)
# MSX2 (Homo sapiens, UniProt P35548 130-214, R199I), sequence (P35548 130-214 R199I): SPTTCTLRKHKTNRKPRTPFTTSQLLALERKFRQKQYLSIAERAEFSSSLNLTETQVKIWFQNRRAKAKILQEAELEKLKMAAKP
# [18] = molecular target: MSX2 (Homo sapiens, UniProt P35548 130-214)
# MSX2 (Homo sapiens, UniProt P35548 130-214), sequence (P35548 130-214): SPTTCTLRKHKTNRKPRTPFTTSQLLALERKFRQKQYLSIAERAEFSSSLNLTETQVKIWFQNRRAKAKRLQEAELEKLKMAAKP
# [19] = molecular target: MSX2 (Homo sapiens, UniProt P35548 130-214, F161Y)
# MSX2 (Homo sapiens, UniProt P35548 130-214, F161Y), sequence (P35548 130-214 F161Y): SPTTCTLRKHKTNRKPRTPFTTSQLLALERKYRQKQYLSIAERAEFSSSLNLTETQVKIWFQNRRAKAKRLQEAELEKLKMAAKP
# [20] = molecular target: T1, PAX4 (Homo sapiens, UniProt O43316 9-242, R200K)
# T1 sequence: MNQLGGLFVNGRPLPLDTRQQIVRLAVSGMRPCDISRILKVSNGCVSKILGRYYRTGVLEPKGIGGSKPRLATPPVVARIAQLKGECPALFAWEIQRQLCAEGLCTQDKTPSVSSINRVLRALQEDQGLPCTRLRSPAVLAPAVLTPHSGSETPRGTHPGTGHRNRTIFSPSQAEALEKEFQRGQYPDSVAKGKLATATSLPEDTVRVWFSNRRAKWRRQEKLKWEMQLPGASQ
# [21] = molecular target: T2, PAX4 (Homo sapiens, UniProt O43316 9-242)
# T2 sequence: T1 sequence with K192R
# [22] = molecular target: T3, PAX4 (Homo sapiens, UniProt O43316 9-242, R200Q)
# T3 sequence: T1 sequence with K192Q
# [23] = molecular target: T4, PAX4 (Homo sapiens, UniProt O43316 9-242, F177V)
# T4 sequence: T1 sequence with F169V, K192R
# [24] = molecular target: T5, PAX4 (Homo sapiens, UniProt O43316 9-242, F177Y)
# T5 sequence: T1 sequence with F169Y, K192R
# [25] = molecular target: T6, PAX4 (Homo sapiens, UniProt O43316 9-242, R227W)
# T6 sequence: T1 sequence with K192R, R219W
# HOXC9 (Homo sapiens, UniProt P31274 178-260), sequence (P31274 178-260): as the sequence (P31274 178-260 R193K) above, with K16R counted along it
# HOXC9 (Homo sapiens, UniProt P31274 178-260, K195R), sequence (P31274 178-260 K195R): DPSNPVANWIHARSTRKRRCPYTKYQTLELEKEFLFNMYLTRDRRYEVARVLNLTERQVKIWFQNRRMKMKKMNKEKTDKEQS
# ALX3 (Homo sapiens, UniProt O95076 139-225, N203Q), sequence (O95076 139-225 N203Q): as the sequence (O95076 139-225) above, with N65Q counted along it
# HOXA7 (Homo sapiens, UniProt P31268 116-202), sequence (P31268 116-202): as the sequence (P31268 116-202 W177C) above, with C62W counted along it
sequence,measurement,setting,value
AGCAGCCC,binding signal,[1],"9.76 upbm affinity estimate (log intensity, higher = more binding, comparable within an allelic series)"
same,binding signal,[2],"8.64 upbm affinity estimate (log intensity, higher = more binding, comparable within an allelic series)"
same,binding signal,[3],"9.83 upbm affinity estimate (log intensity, higher = more binding, comparable within an allelic series)"
same,binding signal,[4],"7.76 upbm affinity estimate (log intensity, higher = more binding, comparable within an allelic series)"
same,binding signal,[5],"9.78 upbm affinity estimate (log intensity, higher = more binding, comparable within an allelic series)"
same,binding signal,[6],"7.62 upbm affinity estimate (log intensity, higher = more binding, comparable within an allelic series)"
same,binding signal,[7],"7.67 upbm affinity estimate (log intensity, higher = more binding, comparable within an allelic series)"
same,binding signal,[8],"9.61 upbm affinity estimate (log intensity, higher = more binding, comparable within an allelic series)"
same,binding signal,[9],"7.75 upbm affinity estimate (log intensity, higher = more binding, comparable within an allelic series)"
same,binding signal,[10],"8.34 upbm affinity estimate (log intensity, higher = more binding, comparable within an allelic series)"
same,binding signal,[11],"7.72 upbm affinity estimate (log intensity, higher = more binding, comparable within an allelic series)"
ATGACAGC,binding signal,[12],"10.2 upbm affinity estimate (log intensity, higher = more binding, comparable within an allelic series)"
same,binding signal,[13],"11.3 upbm affinity estimate (log intensity, higher = more binding, comparable within an allelic series)"
same,binding signal,[14],"10.5 upbm affinity estimate (log intensity, higher = more binding, comparable within an allelic series)"
GAAAACGA,binding signal,[12],"10.1 upbm affinity estimate (log intensity, higher = more binding, comparable within an allelic series)"
same,binding signal,[13],"10.9 upbm affinity estimate (log intensity, higher = more binding, comparable within an allelic series)"
GTTCTTAA,binding signal,[12],"10.3 upbm affinity estimate (log intensity, higher = more binding, comparable within an allelic series)"
same,binding signal,[13],"11.4 upbm affinity estimate (log intensity, higher = more binding, comparable within an allelic series)"
same,binding signal,[14],"10.5 upbm affinity estimate (log intensity, higher = more binding, comparable within an allelic series)"
CTCGCGAG,binding signal,[1],"9.76 upbm affinity estimate (log intensity, higher = more binding, comparable within an allelic series)"
same,binding signal,[15],"10 upbm affinity estimate (log intensity, higher = more binding, comparable within an allelic series)"
same,binding signal,[3],"9.82 upbm affinity estimate (log intensity, higher = more binding, comparable within an allelic series)"
same,binding signal,[5],"9.78 upbm affinity estimate (log intensity, higher = more binding, comparable within an allelic series)"
same,binding signal,[16],"10.1 upbm affinity estimate (log intensity, higher = more binding, comparable within an allelic series)"
same,binding signal,[8],"9.89 upbm affinity estimate (log intensity, higher = more binding, comparable within an allelic series)"
GTAAATAC,binding signal,[12],"10.3 upbm affinity estimate (log intensity, higher = more binding, comparable within an allelic series)"
same,binding signal,[13],"11.3 upbm affinity estimate (log intensity, higher = more binding, comparable within an allelic series)"
AGCCCTCC,binding signal,[1],"9.66 upbm affinity estimate (log intensity, higher = more binding, comparable within an allelic series)"
same,binding signal,[15],"10 upbm affinity estimate (log intensity, higher = more binding, comparable within an allelic series)"
same,binding signal,[3],"9.73 upbm affinity estimate (log intensity, higher = more binding, comparable within an allelic series)"
same,binding signal,[17],"9.53 upbm affinity estimate (log intensity, higher = more binding, comparable within an allelic series)"
same,binding signal,[4],"7.79 upbm affinity estimate (log intensity, higher = more binding, comparable within an allelic series)"
same,binding signal,[5],"9.66 upbm affinity estimate (log intensity, higher = more binding, comparable within an allelic series)"
same,binding signal,[16],"10 upbm affinity estimate (log intensity, higher = more binding, comparable within an allelic series)"
same,binding signal,[18],"9.44 upbm affinity estimate (log intensity, higher = more binding, comparable within an allelic series)"
same,binding signal,[6],"7.83 upbm affinity estimate (log intensity, higher = more binding, comparable within an allelic series)"
same,binding signal,[7],"7.75 upbm affinity estimate (log intensity, higher = more binding, comparable within an allelic series)"
same,binding signal,[8],"9.65 upbm affinity estimate (log intensity, higher = more binding, comparable within an allelic series)"
same,binding signal,[9],"7.79 upbm affinity estimate (log intensity, higher = more binding, comparable within an allelic series)"
same,binding signal,[19],"9.49 upbm affinity estimate (log intensity, higher = more binding, comparable within an allelic series)"
same,binding signal,[11],"7.76 upbm affinity estimate (log intensity, higher = more binding, comparable within an allelic series)"
ACCGCCCG,binding signal,[1],"9.62 upbm affinity estimate (log intensity, higher = more binding, comparable within an allelic series)"
same,binding signal,[20],"9.22 upbm affinity estimate (log intensity, higher = more binding, comparable within an allelic series)"
same,binding signal,[21],"9.09 upbm affinity estimate (log intensity, higher = more binding, comparable within an allelic series)"
same,binding signal,[3],"9.79 upbm affinity estimate (log intensity, higher = more binding, comparable within an allelic series)"
same,binding signal,[22],"9.24 upbm affinity estimate (log intensity, higher = more binding, comparable within an allelic series)"
same,binding signal,[5],"9.6 upbm affinity estimate (log intensity, higher = more binding, comparable within an allelic series)"
same,binding signal,[23],"9.1 upbm affinity estimate (log intensity, higher = more binding, comparable within an allelic series)"
same,binding signal,[24],"9.01 upbm affinity estimate (log intensity, higher = more binding, comparable within an allelic series)"
same,binding signal,[8],"9.71 upbm affinity estimate (log intensity, higher = more binding, comparable within an allelic series)"
same,binding signal,[25],"9.19 upbm affinity estimate (log intensity, higher = more binding, comparable within an allelic series)"
